Test results published in PubChem BioAssay (Tox21).
Records with an inconclusive call do not appear. Activity calls are given as the source filed them. Unless noted, calls follow the shape of the full dose curve.

Columns and labels:
[1] = Nuclear factor erythroid 2-related factor 2/antioxidant responsive element (Nrf2/ARE) small molecule agonists: qHTS cell viability counter screen in human keratinocytes (AID 1919968; active = well fitted curve in the direction sought with a large enough effect in the repeat runs; an effect the other way counts as inactive or inconclusive; also: nearly all actives have a fitted effect of over 55% in size); details: KeratinoSens HaCaT ARE cells viability, CellTiter-Fluor, 24 h; series mostly up to 92.4 µM
In short: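 Cells of the KeratinoSens line were plated at 1,500 per well and left for 5 h before compound transfer from DMSO stocks. After a 23 h incubation (37 C, 5% CO2), CellTiter-Fluor was added. Signal was taken as fluorescence intensity 1 h later.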

[2] = Nuclear factor erythroid 2-related factor 2/antioxidant responsive element (Nrf2/ARE) small molecule agonists: luciferase reporter gene qHTS assay in human keratinocytes (AID 1919969); details: KeratinoSens HaCaT ARE-luciferase, luminescence, 24 h; series mostly up to 92.4 µM; also: nearly all actives have a fitted effect of over 35% in size; also: potency is read from the fitted curve at half-maximal effect
[3] = molecular target: Gonadotropin-releasing hormone receptor (Homo sapiens) (UniProt P30968); assay: Human gonadotropin-releasing hormone receptor (GnRHR) small molecule agonists, calcium flux assay in GnRHR-HEK293 cells (AID 1920063); details: calcium flux fluorescence, agonist mode; series mostly up to 57.6 µM; also: nearly all actives have a fitted effect of over 35% in size
In short: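 Compounds dissolved in DMSO are pin-transferred onto dye-loaded GnRHR-HEK293 cells, which were seeded 18 h before at 37 C/5% CO2. Calcium signal is read as fluorescence intensity at 1 s intervals for 3 min.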

[4] = molecular target: KiSS-1 receptor (Homo sapiens) (UniProt Q969F8); assay: Human kisspeptin (KISS1R) small molecule agonists, calcium flux assay in KISS1R-HEK293 cells (AID 1920064; active = well fitted curve in the direction sought with a large enough effect in the repeat runs; an effect the other way counts as inactive or inconclusive); details: KISS1R-HEK293, calcium flux fluorescence, agonist; series mostly up to 76.8 µM
In short: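 Cell line: HEK293, stable human KISS1R. Dye loading 1 h at 37 C after 18 h culture. Read: kinetic fluorescence, 480/540 nm, 3 min at 1 s intervals.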

[5] = G protein-coupled receptor (GPCR) small molecule agonists, calcium flux assay: HEK293 wild type cell line counter screen (AID 1920065); details: HEK293 WT calcium flux, fluorescence, agonist mode; series mostly up to 57.6 µM
In short: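 Tox21 10K compounds, 15 concentrations each in triplicate, pin-transferred in DMSO onto dye-loaded cells; kinetic read at 480/540 nm for 3 min, 1 s intervals.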

[6] = p53 small molecule agonists, cell-based qHTS assay with human liver microsomes (AID 1963577); details: HCT-116 p53RE-bla with human liver microsomes, ratio, 16 h; series mostly up to 66 µM
In short: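 Fluorescence of the beta-lactamase reporter in p53RE-bla cells, detected with LiveBLAzer substrate (2 h, room temperature, dark), served as the read-out after 16 h compound exposure at 37 C with human liver microsomes and NADPH, each 0.5 mg/mL final.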

[7] = p53 small molecule agonists, cell-based qHTS assay with rat liver microsomes (AID 1963578); details: HCT-116 p53RE-bla, beta-lactamase ratio, 16 h; series mostly up to 66 µM
In short: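 Cells carrying a p53 response element–beta-lactamase reporter were plated and rested 5 h, then dosed with compound in DMSO plus rat liver microsomes and NADPH, each at 0.5 mg/mL final. After 16 h at 37 C, LiveBLAzer substrate was added for 2 h.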

[8] = p53 small molecule agonists, cell-based qHTS assay with human liver microsomes: qHTS cell viability counter screen (AID 1963579); details: p53RE-bla HCT-116 viability, ATP luminescence, 16 h, HLM; series mostly up to 66 µM; also: nearly all actives have a fitted effect of over 45% in size
In short: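 Cytotoxicity counter screen: p53RE-bla, 4,000 cells/well; 5 h settle, 37 C/5% CO2; cpd + HLM 0.5 mg/mL + NADPH 0.5 mg/mL (final); 16 h, 37 C; CellTiter-Glo, 30 min RT, luminescence.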

[9] = p53 small molecule agonists, cell-based qHTS assay with rat liver microsomes: qHTS cell viability counter screen (AID 1963580); details: p53RE-bla HCT-116 + rat microsomes, ATP viability, 16 h; series mostly up to 66 µM; also: nearly all actives have a fitted effect of over 45% in size
In short: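 Rat liver microsome (0.5 mg/mL final) and NADPH (0.5 mg/mL final) co-incubation with compounds for 16 h at 37 C on HCT-116 p53RE-bla cells; cytotoxicity taken from intracellular ATP luminescence.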

[10] = p53 small molecule agonists, cell-based qHTS assay: qHTS cell viability counter screen (AID 1963581); details: p53RE-bla HCT-116 viability, ATP luminescence, 16 h; series mostly up to 66 µM; also: nearly all actives have a fitted effect of over 45% in size
In short: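 ATP content measured by luminescence in HCT-116 p53RE-bla cells treated 16 h at 37 C, same wells as the reporter screen.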

[11] = molecular target: 5-hydroxytryptamine receptor 2A (Homo sapiens) (UniProt P28223); assay: 5-hydroxytryptamine receptor 2A (HTR2A) small molecule agonists, cell-based qHTS assay (AID 1963587); details: HTR2A-CHO cells, calcium flux fluorescence, agonist mode; series mostly up to 76.8 µM; also: nearly all actives have a fitted effect of over 30% in size
In short: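 Kinetic calcium-flux fluorescence (2 min, 1 sec intervals) after compound addition in agonist mode. HTR2A-CHO cells were cultured 18 h, then dye-loaded 1 h at 37 C.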

[12] = molecular target: Muscarinic acetylcholine receptor M1 (Homo sapiens) (UniProt P11229); assay: Cholinergic receptor muscarinic 1 (CHRM1) small molecule antagonists, cell-based qHTS assay (AID 1963588); details: CHRM1-CHO antagonist mode, calcium flux fluorescence; series mostly up to 61.5 µM; also: nearly all actives have a fitted effect of over 40% in size
In short: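 Compounds were tested at 15 concentrations in three independent runs. Dye-loaded CHRM1-CHO cells were exposed 5 min at room temperature before stimulation by acetylcholine added at 50nM. Intracellular calcium was read kinetically on FDSS for 3 min.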

[13] = molecular target: Muscarinic acetylcholine receptor M1 (Homo sapiens) (UniProt P11229); assay: Cholinergic receptor muscarinic 1 (CHRM1) small molecule agonists, cell-based qHTS assay (AID 1963589); details: CHRM1-CHO cells, agonist mode, calcium flux fluorescence; series mostly up to 76.8 µM; also: nearly all actives have a fitted effect of over 35% in size
In short: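 Homogeneous fluorescence calcium flux, agonist mode. Human M1-expressing CHO cells; compound dosed at 15 concentrations, three independent runs; signal sampled every 1 sec.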

[14] = cAMP Responsive Elements (CRE) small molecule agonists, cell-based qHTS assay (AID 1963590); details: CRE-bla HEK293T, beta-lactamase FRET ratio, 3 h; series mostly up to 92.4 µM
In short: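 HEK 293T cells stably bearing CRE-bla were plated at 2,000 cells per well and rested 18 h. Compounds, positive controls or DMSO were added for 3 h at 37 C. LiveBLAzer B/G substrate was then loaded for 2 h at room temperature.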

[15] = molecular target: Beta-2 adrenergic receptor (Homo sapiens) (UniProt P07550); assay: Adrenergic beta2 receptor (ADRB2) small molecule antagonists, cell-based qHTS assay (AID 1963592); details: CHO-ADRB2 cells, isoproterenol-stimulated cAMP HTRF ratio, 0.5 h; series mostly up to 92.4 µM; also: nearly all actives have a fitted effect of over 50% in size
In short: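 Assay format: CHO-ADRB2 cells, 18-20hr seeding at 37C/5% CO2, then compound plus 1nM isoproterenol agonist mix for 0.5hr RT. Homogeneous time-resolved fluorescence cAMP detection after 1hr, expressed as 665/615 nm ratio.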

[16] = molecular target: Beta-2 adrenergic receptor (Homo sapiens) (UniProt P07550); assay: Adrenergic beta2 receptor (ADRB2) small molecule agonists, cell-based qHTS assay (AID 1963593); details: CHO-ADRB2 cells, cAMP HTRF, 30 min; series mostly up to 42.5 µM;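 also: CHO cells stably overexpressing human ADRB2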
In short: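 CHO cells stably over-expressing ADRB2 were plated overnight at 37C, then dosed with compounds plus a stimulation mix containing 100uM IBMX and 25uM Ro-20-1724 for 0.5hr at room temperature. cAMP was measured by HTRF competition, 1hr.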

[17] = molecular target: D(2) dopamine receptor (Homo sapiens) (UniProt P14416); assay: Dopamine D2 receptor (DRD2) small molecule agonists, cell-based qHTS assay (AID 1963594); details: HEK293-DRD2 cAMP HTRF, agonist mode, 30 min; series mostly up to 92.4 µM; also: nearly all actives have a fitted effect of over 35% in size
In short: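 cAMP accumulation in DRD2-HEK293 cells measured by HTRF after 1 h detection; compounds added 10 min before NKH477 (200nM […]) forskolin-analogue stimulation, 30 min at room temperature, with Ro20-1724 present at 0.1 mM final.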

[18] = molecular target: D(2) dopamine receptor (Homo sapiens) (UniProt P14416); assay: Dopamine D2 receptor (DRD2) small molecule antagonists, cell-based qHTS assay (AID 1963595; active = well fitted inhibition curve with a large enough effect in the signal ratio in the repeat runs, with a control signal flat; the % refers to the signal ratio); details: HEK293-DRD2 cAMP HTRF antagonist mode; series mostly up to 92.4 µM
In short: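 Human DRD2 antagonist qHTS measuring cAMP by HTRF. The cells are exposed to compound for 10 min, then to NKH477 (200 nM) and quinpirole (12 nM) for 30 min at RT, with Ro20-1724 (0.1 mM) present throughout.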

[19] = molecular target: 5-hydroxytryptamine receptor 2A (Homo sapiens) (UniProt P28223); assay: 5-hydroxytryptamine receptor 2A (HTR2A) small molecule antagonists, cell-based qHTS assay (AID 1963586); details: HTR2A-CHO cells, DOI-induced calcium flux, fluorescence; series mostly up to 61.5 µM; also: nearly all actives have a fitted effect of over 45% in size
In short: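 CHO cells stably expressing human HTR2A were plated for 18 h at 37 C, then loaded with calcium dye for 1 h. Compounds were preincubated 5 min at room temperature before DOI (4 nM solution) was added. Kinetic fluorescence was read for 3 min.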

[20] = cAMP Responsive Elements (CRE) small molecule antagonists, cell-based qHTS assay (AID 1963591; active = well fitted inhibition curve with a large enough effect in the signal ratio in the repeat runs, not every such curve was filed as active; the % refers to the signal ratio); details: CRE-bla HEK293T, beta-lactamase FRET ratio; series mostly up to 92.4 µM
In short: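 First, CRE-bla HEK293T cells settled 18 h at 37 C. Next, compound and 0.25 uM final NKH477 were applied for 3 h. Last, LiveBLAzer B/G substrate was loaded for 2 h at room temperature.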
% is scaled to controls: 0 for no effect and ±100 for the full control effect.

Sequence of 5-hydroxytryptamine receptor 2A (Homo sapiens) (P28223 whole entry, looked up): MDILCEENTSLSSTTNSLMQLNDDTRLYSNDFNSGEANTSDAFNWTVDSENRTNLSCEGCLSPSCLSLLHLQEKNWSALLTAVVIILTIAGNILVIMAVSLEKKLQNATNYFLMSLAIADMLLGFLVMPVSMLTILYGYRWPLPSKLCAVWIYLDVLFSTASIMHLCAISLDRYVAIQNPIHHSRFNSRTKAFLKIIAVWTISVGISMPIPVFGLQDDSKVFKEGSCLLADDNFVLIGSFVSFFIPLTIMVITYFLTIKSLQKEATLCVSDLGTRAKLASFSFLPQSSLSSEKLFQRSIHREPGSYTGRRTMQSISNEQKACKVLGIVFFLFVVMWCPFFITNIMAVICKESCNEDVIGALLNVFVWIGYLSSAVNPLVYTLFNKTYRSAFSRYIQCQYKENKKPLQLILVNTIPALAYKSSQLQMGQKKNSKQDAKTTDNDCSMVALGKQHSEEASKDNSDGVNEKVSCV
Sequence of KiSS-1 receptor (Homo sapiens) (Q969F8 whole entry, looked up): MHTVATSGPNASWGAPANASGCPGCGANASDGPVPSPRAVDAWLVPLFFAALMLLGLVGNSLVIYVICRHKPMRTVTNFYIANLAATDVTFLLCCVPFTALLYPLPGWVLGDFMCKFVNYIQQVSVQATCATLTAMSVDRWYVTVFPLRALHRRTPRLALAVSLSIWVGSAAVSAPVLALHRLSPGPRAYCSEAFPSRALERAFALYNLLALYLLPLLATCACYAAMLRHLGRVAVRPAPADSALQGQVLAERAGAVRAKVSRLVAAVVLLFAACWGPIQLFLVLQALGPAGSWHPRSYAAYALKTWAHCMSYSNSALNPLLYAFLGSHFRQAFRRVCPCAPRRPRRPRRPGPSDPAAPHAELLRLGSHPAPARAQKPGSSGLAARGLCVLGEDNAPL
Sequence of D(2) dopamine receptor (Homo sapiens) (P14416 whole entry, looked up): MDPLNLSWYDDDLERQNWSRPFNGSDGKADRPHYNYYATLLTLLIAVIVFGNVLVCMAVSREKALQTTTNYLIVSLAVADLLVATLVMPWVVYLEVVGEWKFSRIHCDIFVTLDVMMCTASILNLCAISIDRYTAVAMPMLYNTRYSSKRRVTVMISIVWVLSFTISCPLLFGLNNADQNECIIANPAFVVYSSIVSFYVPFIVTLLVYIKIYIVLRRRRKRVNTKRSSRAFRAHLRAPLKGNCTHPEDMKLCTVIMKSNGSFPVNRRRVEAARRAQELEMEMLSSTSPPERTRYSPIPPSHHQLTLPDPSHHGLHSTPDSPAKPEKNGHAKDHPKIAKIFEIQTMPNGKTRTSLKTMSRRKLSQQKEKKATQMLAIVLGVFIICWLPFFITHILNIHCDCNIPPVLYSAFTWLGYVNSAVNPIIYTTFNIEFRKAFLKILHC
Sequence of Gonadotropin-releasing hormone receptor (Homo sapiens) (P30968 whole entry, looked up): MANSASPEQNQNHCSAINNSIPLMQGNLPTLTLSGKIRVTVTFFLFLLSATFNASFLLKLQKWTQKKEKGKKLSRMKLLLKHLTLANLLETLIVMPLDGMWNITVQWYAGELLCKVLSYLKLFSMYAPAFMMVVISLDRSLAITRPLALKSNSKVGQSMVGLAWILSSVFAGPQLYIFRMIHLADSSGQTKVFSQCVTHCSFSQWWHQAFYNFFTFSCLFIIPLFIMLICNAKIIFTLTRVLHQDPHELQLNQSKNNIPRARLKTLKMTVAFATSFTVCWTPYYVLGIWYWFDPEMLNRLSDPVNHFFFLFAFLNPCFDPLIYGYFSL
Sequence of Muscarinic acetylcholine receptor M1 (Homo sapiens) (P11229 whole entry, looked up): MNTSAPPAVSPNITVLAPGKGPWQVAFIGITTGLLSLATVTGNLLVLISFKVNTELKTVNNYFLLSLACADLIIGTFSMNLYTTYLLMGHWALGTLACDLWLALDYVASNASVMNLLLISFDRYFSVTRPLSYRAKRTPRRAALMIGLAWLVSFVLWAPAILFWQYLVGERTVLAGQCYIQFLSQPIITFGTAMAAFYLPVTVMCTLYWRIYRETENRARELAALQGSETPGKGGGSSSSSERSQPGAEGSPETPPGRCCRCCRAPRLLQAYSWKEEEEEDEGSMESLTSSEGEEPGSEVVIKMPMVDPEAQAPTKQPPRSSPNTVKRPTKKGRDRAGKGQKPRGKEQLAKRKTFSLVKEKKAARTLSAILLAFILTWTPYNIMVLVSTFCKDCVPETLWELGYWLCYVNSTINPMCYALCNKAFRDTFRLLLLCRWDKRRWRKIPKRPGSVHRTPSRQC
Sequence of Beta-2 adrenergic receptor (Homo sapiens) (P07550 whole entry, looked up): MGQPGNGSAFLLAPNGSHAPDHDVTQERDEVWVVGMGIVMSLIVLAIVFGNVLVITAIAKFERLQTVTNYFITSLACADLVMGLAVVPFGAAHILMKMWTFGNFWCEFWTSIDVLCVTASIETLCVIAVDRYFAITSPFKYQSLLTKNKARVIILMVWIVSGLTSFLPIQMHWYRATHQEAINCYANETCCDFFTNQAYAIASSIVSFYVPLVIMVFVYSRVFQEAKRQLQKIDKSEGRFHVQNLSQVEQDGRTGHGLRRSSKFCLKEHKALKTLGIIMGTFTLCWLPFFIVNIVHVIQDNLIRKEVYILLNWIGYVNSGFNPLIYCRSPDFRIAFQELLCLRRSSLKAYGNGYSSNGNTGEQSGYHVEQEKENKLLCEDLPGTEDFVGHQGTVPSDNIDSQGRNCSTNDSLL

O=c1[nH]cnc2ccccc12
active: Potency [2] 63.1 nM
inactive: Potency [1] | Potency [3] | outcome [4] | outcome [5] | Potency [6] | Potency [7] | Potency [8] | Potency [9] | Potency [10] | Potency [11] | Potency [12] | Potency [13] | Potency [14] | Potency [15] | Potency [16] | Potency [17] | Potency [18]

FC(F)(F)C(F)(F)C(F)(F)C(F)(F)C(F)(F)C(F)(F)C(F)(F)C(F)(F)C(F)(F)C(F)(F)F
inactive: activity change, negative = cytotoxicity [1] 2.36% [at 8.39 µM] | activity, positive = activation [2] -2.47% [at 8.39 µM] | activity change [3] 0.129% [at 5.22 µM, stronger effect = higher value] | activation [4] -3.4% [at 6.97 µM] | activation [5] -1.63% [at 5.23 µM] | activation [6] 0.0412% [at 5.99 µM] | activation [7] -3.19% [at 5.99 µM] | activity change, negative = cytotoxicity [8] 2.89% [at 5.99 µM] | activity change, negative = cytotoxicity [9] -0.558% [at 5.99 µM] | activity, negative = inhibition [19] -16.5% [at 5.62 µM] | activation [11] 9.84% [at 7.02 µM] | activity, negative = inhibition [12] 8.35% [at 5.58 µM] | activation [13] -0.0294% [at 6.97 µM] | activation [14] -1.41% [at 8.39 µM] | activity change, negative = inhibition [20] -8.96% [at 8.39 µM] | activity change, negative = inhibition [15] 4.67% [at 8.39 µM] | activity change, negative = inhibition [18] 10.1% [at 8.38 µM]

FC(F)(F)C(F)(F)C(F)(F)C(F)(F)CCI
inactive: Potency [1] | Potency [2] | Potency [3] | outcome [4] | outcome [5] | Potency [6] | Potency [7] | Potency [8] | Potency [9] | Potency [19] | Potency [11] | Potency [12] | Potency [13] | Potency [14] | Potency [20] | Potency [15] | Potency [16] | Potency [17] | Potency [18]

C=COC(=O)C(C)(CC)CCC(C)C (centres undefined)
inactive: Potency [1] | Potency [2] | Potency [3] | outcome [4] | outcome [5] | Potency [6] | Potency [7] | Potency [8] | Potency [9] | Potency [19] | Potency [11] | Potency [12] | Potency [13] | Potency [14] | Potency [20] | Potency [15] | Potency [17] | Potency [18]

CCOC(=O)Cn1c(=O)sc2cccc(Cl)c21
inactive: Potency [1] | Potency [2] | Potency [3] | outcome [4] | outcome [5] | Potency [6] | Potency [7] | Potency [8] | Potency [9] | Potency [19] | Potency [11] | Potency [12] | Potency [13] | Potency [14] | Potency [15] | Potency [17] | Potency [18]
